# Source: PubChem BioAssay (several laboratories)
# Mdm2 MdmX PPI = inhibitors of human Mdm2/MdmX interaction; O15151+Q00987; SaOS-2 split-luciferase Mdm2/MdmX complementation, luminescence; inhibition, % at 8 µM; actives 3% (n = 330,000); AID 485346;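 active means inhibition of at least 50% at 8 µM in the primary screen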
# CSC inhib = cancer stem cell inhibition; cancer stem cell-like cells viability, luminescence; inhibition, % at 7.5 µM; actives 1.1% (n = 300,000); in the data active means inhibition above about 75%; inconclusive means no clear call, values can overlap the other calls; tested in HMLE shEcad cells
# SKKanGAS inh = inhibitors of SKKanGAS S. pyogenes growth in kanamycin (SK-promoter or general growth effect). BacTiter-Glo, 6 h. inhibition, % at 7.5 µM. actives 1.3% (n = 300,000);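 active means mean replicate score, as percent of positive control median, at least 50; inconclusive means mean below 50 but one replicate at or above 50; inactive means mean and every replicate below 50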;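 further: strain carries kanamycin resistance gene driven by streptokinase promoter and grows in 40 µg/ml kanamycin; loss of luminescence reflects streptokinase promoter inhibition or plain growth inhibition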
# Beta apoptosis = blocks beta cell apoptosis; INS-1E cytokine-induced death, ATP luminescence, 48 h; percent of positive-control rescue, neutral wells zero; protection from apoptosis, % (test concentration not listed); actives 0.8% (n = 300,000); AID 435005;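 active means Every replicate reaches about 75%, or at least half do and their mean reaches it too, limit read from the data; inconclusive means At least half of replicates reach the limit but their mean does not; inactive means Under half of replicates reach the limit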;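 further: higher means more ATP so stronger rescue from cytokine killing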
# MPTP block = blocks calcium-induced mitochondrial swelling. isolated mouse mitochondria, Ca2+ swelling absorbance, 30 min. inhibition, % at 10 µM. actives 1.4% (n = 360,000). AID 602449;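 active means inhibition of 50% or more, scaled per plate between neutral and stimulator controls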
# GRIN3A LBD mod = modulates the human NR3A ligand-binding domain. NR3A LBD differential scanning fluorimetry, Tm shift; 0% = protein alone, 100% = glycine-bound protein. actives 2.5% (n = 340,000). AID 1259313. Tm shift relative to glycine control, % at 25 µM;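 active means melting temperature shift of at least 10% of the positive control shift, at one fixed dose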
# Mdm2 MdmX conf = human Mdm2/MdmX binding inhibition, confirmed | shares compounds with Mdm2 MdmX PPI | luminescent assay | inhibition, % at 8 µM | actives 55% (n = 10,000) | AID 489028; in the data active means inhibition above about 40%
# Full FLuc ctr = full-length luciferase inhibition in Mdm2/MdmX counter-screen; AID 504607; inhibition, % at 8 µM; SaOS-2 full-length luciferase counterscreen, luminescence; shares compounds with Mdm2 MdmX PPI; actives 77% (n = 6,200);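 active means mean inhibition at 8 µM reaching about 37%, which flags the compound as non-specific, limit read from the data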;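 further: p53-null SaOS-2 cells with luciferase driven by a doxycycline-inducible promoter; compound on cells about two nights before reading with doxycycline added after day one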
# Numbers stand for hits; . = inactive; ? = inconclusive; / = no result given. Hits are enriched below; roughly 6.9% of the tested compounds scored in any of these assays.
SMILES,Mdm2 MdmX PPI,CSC inhib,SKKanGAS inh,Beta apoptosis,MPTP block,GRIN3A LBD mod,Mdm2 MdmX conf,Full FLuc ctr
O=C(NCCN1C(=O)S/C(=C\c2ccc(Cl)c([N+](=O)[O-])c2)C1=O)C1=COCCO1,96,.,.,.,.,.,58,57
CCOC(=O)c1cnc(-n2nc(C)cc2C)nc1NNc1nc(-c2ccccc2)cc(-c2ccccc2)n1,63,128,105,118,.,.,72,.
O=C(O)c1ccc2c(=O)n3c(nc2c1)/C(=C/c1cccc(O)c1)CC3,.,.,.,.,.,.,/,/
COc1ccc(S(=O)(=O)N2CCC(C(=O)N(CC(C)C)C3CCS(=O)(=O)C3)CC2)cc1OC (stereo not given),.,.,.,.,.,.,/,/
CCN(CC)c1ccc2c(c1)oc(=O)c1c(Cl)cc(=O)oc12,99,.,.,.,.,.,99,57
CC(C)C[C@@H]1NC(=O)[C@H](Cc2ccccc2)N(C)C(=O)[C@H](C)NC(=O)c2ccccc2NC(=O)[C@H](Cc2ccc(O)cc2)N(C)C1=O,75,.,.,/,.,.,57,71
Cc1nc2c3cc(F)ccc3n(CCN3CCCCC3)c2s1,55.6,.,.,.,.,.,56.1,68.2
COc1ccc(C2C(O)C(c3c[nH]c4ccccc34)=NN2C(=O)CCl)cc1 (stereo not given),98,109,.,129,.,.,97,.
CC(C)(C)c1nn(-c2ccccc2)c2[nH]c(=O)c(C=O)cc12,.,88,.,.,.,.,/,/
CCCc1nc(SCC(=O)NC2CC2)c2c(C)c(C)sc2n1,.,.,.,.,.,.,/,/
CC12CC(c3ccccc3O1)N(C(=O)c1ccco1)C(=S)N2c1ccccc1 (stereo not given),63,.,.,.,.,.,.,/
O=C(CNC(=O)c1cncc(Br)c1)Nc1ccc(F)c(F)c1F,.,.,.,.,.,.,/,/
CC12CN3CC(C)(CN(C1)C3c1ccccc1F)C2 (stereo not given),.,.,.,.,.,.,/,/
Cc1cc(NC(=O)CSc2nc3ccccc3c(=O)n2Cc2ccc(F)cc2)no1,.,.,.,.,.,.,/,/
CSc1nc(-c2ccc(Cl)cc2)nc(N)c1C#N,66.9,.,.,.,.,.,44.0,73.0
CCc1ccc2[nH]c(=O)c(CN(Cc3ccc4c(c3)OCO4)Cc3nnnn3C3CCCC3)cc2c1,64,.,.,.,.,.,.,/
Cc1ccc(C)c(NS(=O)(=O)c2ccc(NC(=O)CSc3ccc(Cl)cc3)cc2)c1,.,.,.,.,.,.,/,/
Cc1cccn2c(=O)c3cc(C(=O)NC4CCCC4)c(=N)n(CC4CCCO4)c3nc12 (stereo not given),.,.,.,.,.,.,/,/
Cc1cccc(CNc2ncnc3ccc(-c4ccoc4)cc23)c1,79,.,/,.,.,.,64,.
O=C(/C=C/c1ccco1)NC(=S)Nc1nc(-c2ccc3ccccc3c2)cs1,77.9,75.8,.,.,.,33.0,45.0,48.2
C=CCC[C@@H](Cc1ccc(F)cc1)C(=O)OC[C@@H](Cc1c[nH]c2ccccc12)NC(=O)[C@@H](CC=C)CC(=O)N[C@H](CO)Cc1ccccc1,.,.,/,.,.,.,/,/
CS(=O)(=O)c1ncc(Cl)c(C(=O)Nc2ccc3ccccc3c2)n1,/,/,.,/,.,.,/,/
Cc1ccc(NC(=O)CSc2nc3ccc(Nc4nc(N5CCOCC5)nc(N5CCOCC5)n4)cc3s2)cc1,94.9,.,/,.,.,15.4,41.2,.
Cc1coc2c1c(C)cc1oc(=O)c(CC(=O)NCCCN3CCCC3=O)c(C)c12,.,.,.,/,.,.,/,/
Cc1ccc(NS(=O)(=O)c2ccc(Cl)s2)nc1,.,.,.,.,.,.,/,/
SMILES,Mdm2 MdmX PPI,CSC inhib,SKKanGAS inh,Beta apoptosis,MPTP block,GRIN3A LBD mod,Mdm2 MdmX conf,Full FLuc ctr
COc1cc2c(cc1OC)C(c1cc(Br)ccc1F)N(C(=O)CCl)CC2 (stereo not given),100.3,.,.,.,.,.,73.0,55.5
CC(=O)c1ccccc1OCCOCCOc1ccccc1C(C)=O,.,.,.,108,.,.,/,/
CCOC(=O)c1nnn2c1nc(Nc1cccc(C(F)(F)F)c1)c1ccccc12,82.1,.,.,.,.,.,.,/
CCCCCCCCCC(=O)N1c2ccccc2NC(=O)C1CC(=O)Nc1ccc(C(=O)O)cc1 (stereo not given),.,.,.,.,.,.,/,/
CCn1c(=O)cc(SCC(=O)NCc2ccc(C)o2)c2ccccc21,59.6,/,.,.,.,.,.,/
Cc1cccn2c(=O)c3cc(C(=O)NCCN4CCOCC4)c(=N)n(Cc4ccc(F)cc4)c3nc12,81,.,.,.,.,.,78,.
Cc1cc(OCC(=O)N(C(C)C)C(C)C)cc(C)c1Br,.,.,.,.,.,.,/,/
COC(=O)[C@]12CCCCC=C1N(Cc1ccc3c(c1)OCO3)C(=O)[C@H](CC(=O)NCC1CCCCC1)C2,/,/,/,/,.,/,/,/
O=C(CSc1nnc(-c2ccc(O)cc2)o1)Nc1ccccc1,.,.,.,.,.,14,/,/
CCOc1ccc(Nc2ncnc3ccc([N+](=O)[O-])cc23)cc1,68.7,.,.,.,.,.,71.0,53.0
COc1ccc(-c2nc3ccccn3c2NC2CCCCC2)cc1SC1CCCCC1,70.1,.,82.6,/,.,.,.,/
C[C@H]1CN([C@@H](C)CO)C(=O)Cc2cc(NC(=O)CCC(F)(F)F)ccc2O[C@H]1CN(C)S(=O)(=O)c1ccc(Cl)cc1,55,/,/,/,.,.,50,65
COc1ccc(CCC(=O)Nc2cccc(Cl)c2)cc1,.,.,.,.,.,.,/,/
Nc1ccccc1SCC(=O)Nc1ccc2c(c1)OCO2,.,.,.,.,.,.,/,/
Cc1onc(-c2ccccc2)c1C(=O)Nc1sc2c(c1C#N)CCC2,55,/,.,/,.,.,60,49
CC(=O)Nc1ccc(Nc2nc(C)c([N+](=O)[O-])c(Nc3ccccc3)n2)cc1,58,.,.,.,.,.,.,/
CC1CCC2(CC1)NC(=O)N(CC(=O)Nc1ccc(F)cc1)C2=O (stereo not given),.,/,/,.,.,.,/,/
Cc1cc(C)c(C(=O)/C=C/c2ccc(C(C)C)cc2)c(=O)[nH]1,86,84,.,.,.,.,97,56
COc1ccc2oc(=O)c(-c3csc(Nc4ccc(O)cc4)n3)cc2c1,54,.,104,.,.,11,.,133
CCOC(CNC(=O)CN1C(=O)COc2ccc(S(=O)(=O)N3CC(C)CC(C)C3)cc21)OCC (stereo not given),.,/,.,.,.,.,/,/
Cc1cc(C(=O)COc2cccnc2[N+](=O)[O-])c(C)n1Cc1cccs1,.,.,.,.,.,.,/,/
CCN1CCN(Cc2ccc(NC(=O)c3ccc(C)c(/C=C/c4cnc(Nc5cc(N6CCNCC6)nc(C)n5)cn4)c3)cc2C(F)(F)F)CC1,88,.,61,.,.,.,55,37
CC(=O)NNC(=O)CCn1nnc(-c2ccc(Cl)cc2)n1,.,.,.,.,.,.,/,/
COc1ccc2[nH]c3c(c2c1)CCN1C(=O)C(CC(=O)NCCC2=CCCCC2)C[C@H](C(=O)N2CCOCC2)[C@@]31CCC1CCCC1 (stereo not given in full),.,/,/,/,.,.,/,/
CCc1cc2c3c(c1)C1(C(=O)N3C(C)(C)C=C2C)C(C#N)=C(N)Oc2[nH]c(=O)[nH]c(=O)c21 (stereo not given),57,.,.,.,.,.,41,81
COc1cc(NC(=O)c2csc(-c3ccncc3)n2)cc(C(=O)Nc2cccc(C(F)(F)F)c2)c1,.,.,.,.,.,.,/,/
COc1cccc(/C=N/NC(=O)c2c(C)nc3ccc(Br)cn23)c1O,67,89,66,82,.,.,74,.
